From PubChem BioAssay (Tox21) come the findings set out here.

Results filed as inconclusive are left out. Calls of active or inactive are those of the source. Calls follow the shape of the dose curve; as a rule, active = well fitted activation curve with a large enough effect in the repeat runs; inconclusive = weak or mixed curves; inactive = flat fitted curve, though single readings scatter.
% is scaled to controls: 0 for no effect and ±100 for the full control effect; potency is read from the fitted curve at half-maximal effect.

This test in a line: A CellTox Green Cytotoxicity Assay to monitor cytotoxicity in HepG2 cells - 40 hour (AID 1224879). Also: nearly all actives have a fitted effect of over 40% in size. To be noted: CellTox Green fluorescence; series mostly up to 76.8 µM; cytotoxicity increase: at the top concentration. The source says:
National Center for Advancing Translational Sciences [NCATS]
NIH Chemical Genomics Center [NCGC]
U.S. Environmental Protection Agency [EPA]
National Institutes of Environmental Health Sciences [NIEHS]
National Toxicology Program [NTP]
Cell-based models are critical for drug discovery. Determining the natural cytotoxic effects resulting from test compounds is an essential research activity. A CellTox Green Cytotoxicity Assay to monitor cytotoxicity in real time of continues cell culture during 40 hours of the compound treatment was used to screen Tox21 10K library compounds in HepG2 cells. CellTox Green Cytotoxicity Assay is a nonlytic, homogeneous, biofluorescent method to measure cytotoxicity in cell culture after experimental manipulation. The assay system uses a proprietary asymmetric cyanine dye that is excluded from viable cells but preferentially stains the dead cell's DNA. […] Viable cells produce no appreciable increases in fluorescence. Therefore, the fluorescence signal produced by the binding interaction with dead cell DNA is proportional to cytotoxicity.
The mixture of HepG2 cell suspension and reagents were dispensed at 600cells/6 ul/well in 1536-well tissue culture treated black solid bottom plates using a Multidrop dispenser. After the assay plates were incubated at a 37 C/5% CO2 incubator for 5 hours, 23 nL of compounds dissolved in DMSO, positive and negative controls was transferred to the assay plate by a pintool work station. The plates were incubated at 37 C for 40 hours. The fluorescence intensity were measured at 0h, 8h, 16h, 24h, 32h and 40h time points using ViewLux plate reader during compound treatment.
Turning to `O=C(O)c1cn(C2CC2)c2cc(Cl)c(F)cc2c1=O`, the “cytotoxicity increase” value was 0.533% [at 35.3 µM] (inactive). On to `CC(=O)c1ccc2c(c1)[C@H](NC(=O)c1ccc(F)cc1)[C@@H](O)C(C)(C)O2`, for which the “cytotoxicity increase” value is -0.198% (inactive). On the same count and under the same terms, for `CC(=O)CC(=O)c1ccccc1` the value was 4.33% (inactive). Consider `CCCOc1ccc2nc(NC(=O)OC)[nH]c2c1`, for which the Potency was 0.477 µM (active). `CCCCCCCCCCCCCCC1CO1` (stereo not given): the “cytotoxicity increase” value was 4.2% (inactive). As to `CN1CCC(=C2c3ccccc3C=Cc3ccccc32)CC1`, the Potency was 26.8 µM (active).

With `O=C(O)C1CCC(C(=O)O)CC1` (stereo not given), the “cytotoxicity increase” value is -14.2% (inactive). The same measure, in the same setting: for `CC(C)c1ccc2c(C(C)C)cc(C(C)C)c(S(=O)(=O)O)c2c1` the value was -10.5% (inactive); for `Cc1ccc(C(=O)C(C)CN2CCCCC2)cc1` (stereo not given), -13% [at 35.3 µM] (inactive); for `Nc1nc(CC(=O)O)cs1`, 1.09% (inactive). On the same count and under the same terms, in the case of `CC1(C)CCC(C)(C)c2cc(NC(=O)c3ccc(C(=O)O)cc3)ccc21` it was 27% [at 35.3 µM] (inactive); in that of `CCCCC(CC)(CO)CO`, -5.67% (inactive). Still for that read-out and setting: in the case of `COCCO` it was -5.34% (inactive).

Take `O=C(CC(=O)c1ccccc1)c1ccccc1`: the “cytotoxicity increase” value was 22.4% (inactive).

In the case of `Cc1ccc(C)o1`, the “cytotoxicity increase” value is 0.502% (inactive). On the same count and under the same terms, in the case of `CCN(CC)C(C)CN1c2ccccc2Sc2ccccc21` (stereo not given) it was 3.71% [at 35.3 µM] (inactive). On to `CC[C@]12CCCN3CCc4c(n(c5ccccc45)C(=O)C1)[C@@H]32`, for which the Potency is 6.74 µM (active). Still for that read-out and setting: for `CC(=O)NCCCS(=O)(=O)O` the value was 18.9 µM (active). Turning to `CC1CCc2cc(F)cc3c(=O)c(C(=O)O)cn1c23` (stereo not given), the “cytotoxicity increase” value was -3.5% [at 35.3 µM] (inactive).

Take `C[C@H](CCC(=O)O)[C@H]1CC[C@H]2[C@@H]3[C@H](O)C[C@@H]4C[C@H](O)CC[C@]4(C)[C@H]3CC[C@]12C`: the “cytotoxicity increase” value was -3.35% (inactive). The same measure, in the same setting: for `C=C(C)C(=O)OC(C)C` the value was -7.45% (inactive); for `CC(C)CCCC(C)CCO` (stereo not given), 28.9% (inactive). The same measure, in the same setting: in the case of `CC(C)=CCCC(C)CC=O` (stereo not given) it was -19.3% (inactive).

For the compound `C=CC(=O)OCC(C)OCC(C)OCC(C)OC(=O)C=C` (stereo not given), the Potency was 49 µM (active). Consider `CC(C(=O)O)c1ccc(C(=O)c2ccccc2)s1` (stereo not given), for which the “cytotoxicity increase” value was 14.8% [at 35.3 µM] (inactive).

On to `CCCCCCCC/C=C\CCCCCCCC(N)=O`, for which the Potency is 34.7 µM (active).

Turning to `CC(CN)CCCN` (stereo not given), the “cytotoxicity increase” value is -0.175% (inactive). The same measure, in the same setting: for `CCCCC(CC)COCCCN` (stereo not given) the value was 16.7% (inactive). For `c1ccc(OCc2ccc(CCCN3CCOCC3)cc2)cc1`, the Potency is 21.3 µM (active). Consider `CCOc1nc2cccc(C(=O)O)c2n1Cc1ccc(-c2ccccc2-c2nn[nH]n2)cc1`, for which the “cytotoxicity increase” value was -14.4% [at 35.3 µM] (inactive).

For the compound `C=CCCCCCC`, the “cytotoxicity increase” value was -0.695% (inactive). On to `N=C(N=C(N)N)N1CCOCC1`, for which the “cytotoxicity increase” value is -20.5% [at 35.3 µM] (inactive). Still for that read-out and setting: in the case of `CC(C)c1ccccc1C(C)C` it was 4.51% (inactive); in that of `Oc1ccc(O)c2c(O)cccc12`, -38.2% (inactive). On the same count and under the same terms, for `O=c1[nH]cnc2ccccc12` the value was 0.395% (inactive). The same measure, in the same setting: in the case of `N[C@H]1C(O)O[C@H](CO)[C@H](O)[C@@H]1O` (stereo not given in full) it was -10.6% (inactive). Turning to `CC(=O)O[C@@H]1C(=O)O[C@@H]2[C@H]1OC(=O)[C@@H]2OC(C)=O`, the Potency was 26.8 µM (active). The same measure, in the same setting: for `CN1CCN(C2=Nc3cc(Cl)ccc3Nc3ccccc32)CC1` the value was 23.9 µM (active). For `O=C(O)/C=C/c1cnc[nH]1`, the “cytotoxicity increase” value is -0.779% (inactive). On to `CCCCCCOC(=O)CCC`, for which the “cytotoxicity increase” value was -3.09% (inactive).
